# Results: PubChem BioAssay (NCATS)
# Values without a mark were called inactive. Results filed as inconclusive are left out. Activity calls are given as the source filed them. Unless noted, calls come from the whole dose curve; as a rule, active = well fitted curve in either direction with a large enough effect (not every such curve was filed as active); inconclusive = small, poorly fitted or top-dose-only effect, or another doubt; inactive = flat fitted curve, though single readings scatter.
# Legend:
# [1] = target: Lysosomal acid glucosylceramidase (Homo sapiens) (UniProt P04062); experiment: Glucocerebrosidase-p2 (AID 348; in the data active = potency below about 10 µM; note: potency is the fitted concentration of half-maximal effect); details: purified GBA, blue fluorogenic substrate, 40 min
# In short: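 Normal human glucocerebrosidase (0.2 nM) with blue fluorogenic substrate (80 uM final) in citrate/phosphate pH 5.9 with 10mM sodium taurocholate, 0.01% tween-20; 40 min RT, NaOH/glycine stop; fluorescence Ex 365/Em 440; AC50 from a titration from 0.6 nM upwards.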
# [2] = AP1 Signaling Pathway (AID 357); details: ME-180 AP-1-bla reporter, EGF-induced, beta-lactamase ratio, 5 h; at 7.69 µM (top of the series) unless noted;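 note: ME-180 reporter cells stimulated with EGF at its EC50 level; % is set by controls: 0 for no effect and ±100 for the full control effect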
# In short: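 First, ME-180 AP-1-bla cells were cultured overnight at 37 °C in low-serum Opti-MEM. Next, titrated compounds with EC50 EGF were incubated 5 hours. Finally, CCF4 was added for 2.5 hours and the 460/530 nm ratio recorded.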
# [3] = target: Cytochrome P450 1A2 (Homo sapiens) (UniProt P05177); experiment: p450-cyp1a2 (AID 410; calls by dose curve; note: potency is the fitted concentration of half-maximal effect;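 for activity change, negative = inhibition: -100% = full effect of reference inhibitor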); details: recombinant CYP1A2, luciferin-ME demethylation, luminescence; series mostly up to 11.4 µM
# In short: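 O-Demethylation of luciferin 6' methyl ether by human CYP1A2 is monitored as luciferase luminescence. Substrate sits at Km (100uM); enzyme is 20nM. Values are scaled to 57 uM furafylline as maximal inhibition.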
# [4] = NFAT Signaling Pathway (AID 444); details: Jurkat NFAT-bla M1, carbachol, beta-lactamase ratio, 5 h; at 7.69 µM (top of the series) unless noted;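 note: carbachol stimulus at about its EC50 of 1 µM final; % is set by controls: 0 for no effect and ±100 for the full control effect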
# In short: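 Jurkat cells carrying an NFAT-driven β-lactamase reporter and co-transfected muscarinic M1 receptor were treated with compound plus carbachol (1 uM final, an EC50 level) for 5 h at 37 °C. CCF4 loading followed for 1 h at RT; 460/530 nm ratio gave %activity.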
# [5] = Stat Signaling Pathway (AID 446); details: ME-180 SIE beta-lactamase reporter, IL-6 stimulated, 5 h; at 7.69 µM (top of the series) unless noted;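 note: ME-180 cervical cancer cells given 40 pM IL-6 alongside compound; SIE-controlled beta-lactamase reporter measured as 460/530 nm FRET emission ratio; % is set by controls: 0 for no effect and ±100 for the full control effect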
# In short: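 Compound effects on IL-6-induced STAT reporter activity were measured in ME-180 cells. After overnight culture, cells were co-treated with 40 pM IL-6 for 5 hrs before beta-lactamase substrate loading at room temperature.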
# [6] = target: Glucocorticoid receptor (Homo sapiens) (UniProt P04150); experiment: GR-GFP Redistribution (AID 450;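 active = compounds whose dose series gives a full or clear partial fitted curve of increased nuclear translocation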; note: potency is the fitted concentration of half-maximal effect); details: U2OS GR-GFP nuclear translocation, laser cytometry, 2 h
# [7] = target: Glucocorticoid receptor (Homo sapiens) (UniProt P04150); experiment: GR-EFC Redistribution (AID 451; calls by dose curve; note: potency is the fitted concentration of half-maximal effect); details: CHO-K1 GR-EFC translocation, beta-gal luminescence, 2 h
# In short: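 CHO-K1 cells stably expressing nuclear-localized β-gal enzyme acceptor and GR fused C-terminally to the enzyme donor fragment; ligand-driven nuclear translocation restores β-gal by complementation. Compounds titrated up to 46 uM final, 2 h at 37 °C; luminescence read.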
# [8] = target: Mitogen-activated protein kinase 10 (Mus musculus) (UniProt Q61831); experiment: JNK3 AlphaScreen Assay (AID 530); details: JNK3 lysate, c-Jun phosphorylation; series mostly up to 11.4 µM;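 note: kinase came from lysate of stimulated human HepG2 cells; signal reports phosphorylation of biotinylated GST-cJun 1-79 at Ser73 with 10 µM ATP; % is set by controls: 0 for no effect and ±100 for the full control effect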
# In short: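 Phosphorylation of biotinylated GST-cJun(1-79) at Ser73 is measured by AlphaScreen proximity luminescence. Enzyme is JNK3 in HepG2 lysates activated with interleukin-1beta and tumor necrosis factor alpha; ATP is 10 uM final.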
# [9] = target: 3',5'-cyclic-AMP phosphodiesterase 4B (Homo sapiens) (UniProt Q07343); experiment: qHTS Assay for Inhibitors of PDE-IV (AID 607; active = well fitted activation curve with a large enough effect in the main read-out, with a control signal flat, not every such curve was filed as active; note: % of control where 0% means no effect); details: HEK293 ACTOne CNG channel cells, membrane potential fluorescence; series mostly up to 22.9 µM
# In short: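 ACTOne HEK293 cells carry a modified cAMP-gated CNG channel and express endogenous PDE4; plated 1000 cells/well, compounds up to 22.9 uM final. Membrane-potential dye fluorescence (ex 535/em 590) was read; parental cells received 10 uM forskolin + 100 uM RO 20-1724.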
# [10] = qHTS Assay for Identification of Small Molecule Agonists for Hypoxia Response Element Signaling Pathway (AID 914; active = well fitted activation curve with a large enough effect in the signal ratio, with a control signal flat, not every such curve was filed as active; the % refers to the signal ratio; note: % of control where 0% means no effect); details: ME-180 (cervical carcinoma) HRE-bla reporter, beta-lactamase ratio, CoCl2, 17 h; activation: stronger effect = higher value
# In short: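 HRE-bla ME-180 assay for agonist-like enhancement of an EC50 CoCl2 stimulus: 17 h at 37 degrees Celsius, CCF4 for 2.5 h, ratiometric 460/530 nm signal converted to %Activity and fitted to AC50.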
# [11] = target: Cytochrome P450 2C19 (Homo sapiens) (UniProt P33261); experiment: qHTS Assay for Inhibitors and Substrates of Cytochrome P450 2C19 (AID 899; active = well fitted inhibition curve with a large enough effect; note: nearly all actives have a fitted effect of over 60% in size; note: potency is the fitted concentration of half-maximal effect); details: recombinant CYP2C19, luciferin-H EGE luminescence; series mostly up to 11.4 µM
# In short: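 Human CYP2C19 (5nM) with Luciferin-H EGE at 10uM (its KM) in 50mM KPO4 was preincubated with compound for 10 min at 37C. NADPH regeneration started a 60 min 37C reaction. Luciferin was read by luminescence, normalized to 57uM ketoconazole.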
# Sequence of Cytochrome P450 1A2 (Homo sapiens) (P05177 whole entry, looked up): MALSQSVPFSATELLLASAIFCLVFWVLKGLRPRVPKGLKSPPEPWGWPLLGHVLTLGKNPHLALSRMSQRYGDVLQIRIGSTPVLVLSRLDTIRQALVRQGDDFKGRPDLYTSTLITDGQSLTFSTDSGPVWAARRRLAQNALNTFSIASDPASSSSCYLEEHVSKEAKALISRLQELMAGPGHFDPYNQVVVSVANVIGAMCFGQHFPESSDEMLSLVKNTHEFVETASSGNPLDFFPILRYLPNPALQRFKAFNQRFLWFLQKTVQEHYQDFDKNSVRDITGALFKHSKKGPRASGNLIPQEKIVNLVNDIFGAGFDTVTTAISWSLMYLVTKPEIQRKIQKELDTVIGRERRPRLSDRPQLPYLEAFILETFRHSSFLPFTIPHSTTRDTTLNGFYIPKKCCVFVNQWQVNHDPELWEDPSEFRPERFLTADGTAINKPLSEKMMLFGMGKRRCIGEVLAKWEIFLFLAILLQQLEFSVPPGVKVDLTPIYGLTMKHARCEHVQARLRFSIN
# Sequence of Cytochrome P450 2C19 (Homo sapiens) (P33261 whole entry, looked up): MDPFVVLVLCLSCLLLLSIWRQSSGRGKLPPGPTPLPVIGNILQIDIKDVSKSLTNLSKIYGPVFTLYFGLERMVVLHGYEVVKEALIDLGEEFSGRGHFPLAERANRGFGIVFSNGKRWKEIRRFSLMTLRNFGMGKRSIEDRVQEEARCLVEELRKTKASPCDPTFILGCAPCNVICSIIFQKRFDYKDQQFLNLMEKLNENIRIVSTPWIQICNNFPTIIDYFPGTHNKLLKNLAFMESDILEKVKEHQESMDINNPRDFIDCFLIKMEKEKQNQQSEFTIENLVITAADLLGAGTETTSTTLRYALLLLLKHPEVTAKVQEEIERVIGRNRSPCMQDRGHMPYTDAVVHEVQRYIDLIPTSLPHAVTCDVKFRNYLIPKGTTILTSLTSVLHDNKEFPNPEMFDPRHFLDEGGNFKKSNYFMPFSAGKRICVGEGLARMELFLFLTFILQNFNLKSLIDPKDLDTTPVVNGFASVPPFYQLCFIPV
# Sequence of Lysosomal acid glucosylceramidase (Homo sapiens) (P04062 whole entry, looked up): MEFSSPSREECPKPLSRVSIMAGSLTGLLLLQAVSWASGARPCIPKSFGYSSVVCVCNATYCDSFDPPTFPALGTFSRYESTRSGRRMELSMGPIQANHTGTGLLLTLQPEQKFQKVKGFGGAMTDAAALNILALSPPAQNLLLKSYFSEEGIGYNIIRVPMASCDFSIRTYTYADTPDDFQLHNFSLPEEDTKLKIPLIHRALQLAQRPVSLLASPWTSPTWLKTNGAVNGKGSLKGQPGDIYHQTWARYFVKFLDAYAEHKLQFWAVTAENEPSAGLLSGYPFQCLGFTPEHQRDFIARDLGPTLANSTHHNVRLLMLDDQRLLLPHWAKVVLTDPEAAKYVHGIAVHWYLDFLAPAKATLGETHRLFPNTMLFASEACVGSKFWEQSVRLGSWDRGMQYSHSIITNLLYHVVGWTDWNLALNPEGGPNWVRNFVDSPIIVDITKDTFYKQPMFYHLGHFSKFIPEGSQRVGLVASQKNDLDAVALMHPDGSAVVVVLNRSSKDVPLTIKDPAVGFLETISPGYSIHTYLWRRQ
# Sequence of 3',5'-cyclic-AMP phosphodiesterase 4B (Homo sapiens) (Q07343 whole entry, looked up): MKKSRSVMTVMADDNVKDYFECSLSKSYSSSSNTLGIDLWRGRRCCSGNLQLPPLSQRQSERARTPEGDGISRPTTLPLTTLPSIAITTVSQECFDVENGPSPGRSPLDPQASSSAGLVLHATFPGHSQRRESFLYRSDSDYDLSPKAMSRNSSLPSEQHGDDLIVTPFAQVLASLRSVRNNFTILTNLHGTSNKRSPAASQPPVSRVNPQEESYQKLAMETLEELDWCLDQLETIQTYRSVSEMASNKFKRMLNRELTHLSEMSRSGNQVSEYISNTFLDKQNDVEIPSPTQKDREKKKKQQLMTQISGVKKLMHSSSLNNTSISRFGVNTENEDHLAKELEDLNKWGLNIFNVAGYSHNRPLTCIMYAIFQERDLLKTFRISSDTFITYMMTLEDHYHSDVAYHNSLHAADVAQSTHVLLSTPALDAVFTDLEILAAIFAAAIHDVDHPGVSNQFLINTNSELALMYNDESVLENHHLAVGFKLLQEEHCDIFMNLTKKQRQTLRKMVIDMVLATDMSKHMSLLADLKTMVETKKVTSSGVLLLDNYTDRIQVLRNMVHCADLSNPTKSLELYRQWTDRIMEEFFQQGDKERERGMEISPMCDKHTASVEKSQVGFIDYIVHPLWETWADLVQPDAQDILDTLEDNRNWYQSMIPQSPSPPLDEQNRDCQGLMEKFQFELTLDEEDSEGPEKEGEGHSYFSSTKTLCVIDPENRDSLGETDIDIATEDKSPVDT
# Sequence of Glucocorticoid receptor (Homo sapiens) (P04150 whole entry, looked up, the tested form may be a part): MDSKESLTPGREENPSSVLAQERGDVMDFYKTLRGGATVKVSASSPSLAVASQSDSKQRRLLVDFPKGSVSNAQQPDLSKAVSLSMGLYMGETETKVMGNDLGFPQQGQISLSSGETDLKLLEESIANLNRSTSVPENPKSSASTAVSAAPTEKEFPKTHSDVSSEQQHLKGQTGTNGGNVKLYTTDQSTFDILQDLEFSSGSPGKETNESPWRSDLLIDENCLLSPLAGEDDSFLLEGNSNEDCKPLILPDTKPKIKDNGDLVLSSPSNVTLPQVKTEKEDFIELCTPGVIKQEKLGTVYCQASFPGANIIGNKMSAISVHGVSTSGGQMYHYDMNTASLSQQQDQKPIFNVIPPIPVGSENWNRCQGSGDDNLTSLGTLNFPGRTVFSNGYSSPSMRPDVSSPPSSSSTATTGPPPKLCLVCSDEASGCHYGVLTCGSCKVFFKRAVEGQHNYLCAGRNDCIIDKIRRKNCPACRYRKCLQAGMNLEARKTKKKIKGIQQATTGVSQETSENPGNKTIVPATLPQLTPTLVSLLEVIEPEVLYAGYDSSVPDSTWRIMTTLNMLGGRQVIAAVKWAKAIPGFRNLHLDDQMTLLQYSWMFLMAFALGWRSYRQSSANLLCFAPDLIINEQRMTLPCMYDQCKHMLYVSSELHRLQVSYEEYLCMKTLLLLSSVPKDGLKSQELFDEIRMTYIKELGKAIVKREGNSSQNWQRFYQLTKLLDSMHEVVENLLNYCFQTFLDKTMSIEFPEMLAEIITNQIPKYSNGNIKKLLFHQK
SMILES,Potency [1] [µM],"activity change, negative = inhibition [2] [%]",Potency [3],"activity change, negative = inhibition [4] [%]","activity, negative = inhibition [5] [%]",Potency [6] [µM],Potency [7] [µM],Potency [8],Potency [9],activation [10] [%],Potency [11],"activity change, negative = inhibition [3]"
O=C(O)c1ccc(CNCc2ccccc2)cc1,> 11.4,-3.63,inactive,-2.06,15.5,> 46,> 9.22,inactive,inactive,4.76,–,–
CN(C)CCNc1ccccn1,> 11.4,-8.09,inactive,12.6,3.69,> 46,> 9.22,inactive,inactive,–,inactive,–
CC(C)(C)c1ccc(OCC(=O)O)c(Cl)c1,> 11.4,-2.54,inactive,10.5,-5.16,> 46,> 9.22,inactive,inactive,–,inactive,–
O[C@@H]1[C@@H](OCc2ccccc2)OC[C@H](O)[C@@H]1O,> 11.4,17.3,inactive,-8.65,4.2,> 46,> 9.22,inactive,inactive,–,inactive,–
O=S(=O)(c1ccccc1)N1CN2CN(C1)CN(S(=O)(=O)c1ccccc1)C2,> 11.4,-16.9,inactive,-4.88,-0.275,> 46,> 9.22,inactive,inactive,-1.12,–,–
c1ccc2c(c1)c1ccccc1n2Cn1c2ccccc2c2ccccc21,> 11.4,10.8,0.251 µM (active),-5.02,8.5,> 46,> 9.22,inactive,inactive,–,0.398 µM (active),–
CN1CCc2[nH]nc(-c3n[nH]c4c3CN(C)CC4)c2C1,> 11.4,3.96,inactive,4.1,2.92,> 46,> 9.22,inactive,inactive,–,inactive,–
CCCn1cnc2c(SCC(=O)O)nc(N)nc21,> 11.4,0.287,inactive,-8.4,-4.97,> 46,> 9.22,inactive,inactive,–,inactive,–
CC(C)(Oc1ccc(-c2cccc3ccccc23)cc1)C(=O)O,> 11.4,2.76,inactive,-8.87,1.48,> 46,> 9.22,inactive,inactive,-19.2,inactive,–
c1ccc2c(CSCc3cccc4ccccc34)cccc2c1,> 11.4,6.44,3.98 µM (active),-28.7,17.1,> 46,> 9.22,inactive,inactive,–,0.126 µM (active),–
C=CC[C@@H](C(=O)O)c1ccccc1,> 11.4,2.31,inactive,9.16,8.67,> 46,> 9.22,inactive,inactive,–,inactive,–
Cn1c(=O)c2c(nc(NCCNc3nc4c(c(=O)n(C)c(=O)n4C)n3C)n2C)n(C)c1=O,> 11.4,4.17,inactive,8.54,14.6,> 46,> 9.22,inactive,inactive,–,inactive,–
C=C1CCO[C@@]2([C@H](O)[C@@](C)(O)CO)NC(=O)[C@]1(O)NC2=O,> 11.4,5.8,–,-4.59,2.56,> 46,> 9.22,inactive,inactive,–,inactive,-4% [at 2.29 µM]
